Data as given in PubChem BioAssay (Tox21).
Records with an inconclusive call do not appear. Unmarked numbers belong to inactive results. Activity calls are given as the source filed them. Calls come from the whole dose curve.

Assay: qHTS assay for small molecule disruptors of the mitochondrial membrane potential - cell viability (AID 720634);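 note: human HepG2 liver cancer cells; nearly all actives have a fitted effect of over 20% in size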
Conditions: HepG2 viability, ATP luminescence (CellTiter-Glo), 1 h; series mostly up to 83.2 µM; activity change, negative = cytotoxicity: at the top concentration
Method in brief: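 Luminescence from CellTiter-Glo (ATP content) gave viability in HepG2 cells, read in the same wells as the MMP dye assay after 1 hr compound exposure at 37 C.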
% is set by controls: 0 for no effect and ±100 for the full control effect.

Question: For CC1CCc2cc(F)cc3c(=O)c(C(=O)O)cn1c23 (configuration not stated), which “activity change, negative = cytotoxicity” value is on record?
Answer: The value was 15.2%.

Question: Which “activity change, negative = cytotoxicity” value does the source give for CC(=O)c1ccc2c(c1)[C@H](NC(=O)c1ccc(F)cc1)[C@@H](O)C(C)(C)O2 here?
Answer: The value was 2.39%.

Question: Which “activity change, negative = cytotoxicity” value does the source give for C=C(C)C(=O)OC(C)C here?
Answer: The value was 8.76%.

Question: With CC(C)c1ccccc1C(C)C as the compound, how does the “activity change, negative = cytotoxicity” value read?
Answer: The value was 4.91%.

Question: For CCOc1cc(OCC)c(C(=O)CCC(=O)O)cc1OCC, which “activity change, negative = cytotoxicity” value is on record?
Answer: The value was -4.72%.

Question: For CC(C)CCCC(C)CCO (configuration not stated), which “activity change, negative = cytotoxicity” value is on record?
Answer: Its value is 6.24%.

Question: Which “activity change, negative = cytotoxicity” value does the source give for CC(C)(C)C1CCCCC1O (configuration not stated) here?
Answer: The value was 9.29%.

Question: With CCC(=O)OC(C)(C)C1CC=C(C)CC1 (configuration not stated) as the compound, how does the “activity change, negative = cytotoxicity” value read?
Answer: The value was -2.38%.

Question: For Cc1ncsc1CCO, which “activity change, negative = cytotoxicity” value is on record?
Answer: Its value is -1.52%.

Question: With CCCOc1ccc2nc(NC(=O)OC)[nH]c2c1 as the compound, how does the “activity change, negative = cytotoxicity” value read?
Answer: The value was 15.9%.

Question: For COCCOCCOCCOCCOC, which “activity change, negative = cytotoxicity” value is on record?
Answer: Its value is 5.58%.

Question: Which Potency does the source give for CC(=O)Nc1ccc(/C=N/NC(N)=S)cc1 here?
Answer: The Potency was “inactive”.

Question: For COc1ccc(C(C)=O)cc1, which “activity change, negative = cytotoxicity” value is on record?
Answer: The value was 13.7% [at 95.3 µM].

Question: With N=C(N=C(N)N)N1CCOCC1 as the compound, how does the “activity change, negative = cytotoxicity” value read?
Answer: The value was 8.03% [at 39.1 µM].

Question: For CCCCCCCCCO, which “activity change, negative = cytotoxicity” value is on record?
Answer: The value was 7.26%.

Question: For CC[C@H](C)[C@H](N)C(=O)O, which “activity change, negative = cytotoxicity” value is on record?
Answer: Its value is 7.38%.

Question: Which “activity change, negative = cytotoxicity” value does the source give for Cc1cc(NC(=O)C(=O)O)cc(C)c1Oc1ccc(O)c2c1CCC2 here?
Answer: Its value is 2.38%.

Question: For O=C(C(=O)c1ccc(Br)cc1)c1ccc(Br)cc1, which “activity change, negative = cytotoxicity” value is on record?
Answer: Its value is 7% [at 39.1 µM].

Question: For CC(C)=CCCC(C)CC=O (configuration not stated), which “activity change, negative = cytotoxicity” value is on record?
Answer: Its value is 10.3%.

Question: Which “activity change, negative = cytotoxicity” value does the source give for COCCO here?
Answer: Its value is 7.69%.

Question: With O=C=NC1CCC(CC2CCC(N=C=O)CC2)CC1 (configuration not stated) as the compound, how does the “activity change, negative = cytotoxicity” value read?
Answer: The value was 6.49%.

Question: With CC(C)c1cccc(C(C)C)c1NC(=O)NS(=O)(=O)c1cc(C(C)(C)O)co1 as the compound, how does the “activity change, negative = cytotoxicity” value read?
Answer: The value was -8.37%.

Question: For Nc1nc(N)c2nc(CNc3ccc(C(=O)N[C@@H](CCC(=O)O)C(=O)O)cc3)cnc2n1, which Potency is on record?
Answer: The Potency was “inactive”.

Question: Which “activity change, negative = cytotoxicity” value does the source give for C1=Cc2ccccc2C1 here?
Answer: Its value is -9.67%.

Question: For CCCCCc1ccc(N)cc1, which “activity change, negative = cytotoxicity” value is on record?
Answer: Its value is -14.3%.

Question: For Cc1cccc(OCCOc2cccc(C)c2)c1, which “activity change, negative = cytotoxicity” value is on record?
Answer: Its value is -10.5% [at 95.3 µM].

Question: With Cc1ccc(C(=O)C(C)CN2CCCCC2)cc1 (configuration not stated) as the compound, how does the Potency read?
Answer: Its Potency is “inactive”.
